Our source for the B-score of Tl+ flux slope (higher = more flux/activation; lower = inhibition) values is PubChem BioAssay AID1456 (Vanderbilt High Throughput Screening Facility, 2008).

Among all 190,000 compounds or so, about 4,100 (2.2%) were called active. This is one part of a sample in which actives are shown more often than they occur.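 How the source made its calls: active means thallium flux slope and its plate-corrected score both differing from the plate sample mean at a set confidence after two filtering rounds, in either direction; inactive means the rest.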

Chain of Solute carrier family 12 member 5 (Homo sapiens) (Q9H2X9 whole entry, looked up): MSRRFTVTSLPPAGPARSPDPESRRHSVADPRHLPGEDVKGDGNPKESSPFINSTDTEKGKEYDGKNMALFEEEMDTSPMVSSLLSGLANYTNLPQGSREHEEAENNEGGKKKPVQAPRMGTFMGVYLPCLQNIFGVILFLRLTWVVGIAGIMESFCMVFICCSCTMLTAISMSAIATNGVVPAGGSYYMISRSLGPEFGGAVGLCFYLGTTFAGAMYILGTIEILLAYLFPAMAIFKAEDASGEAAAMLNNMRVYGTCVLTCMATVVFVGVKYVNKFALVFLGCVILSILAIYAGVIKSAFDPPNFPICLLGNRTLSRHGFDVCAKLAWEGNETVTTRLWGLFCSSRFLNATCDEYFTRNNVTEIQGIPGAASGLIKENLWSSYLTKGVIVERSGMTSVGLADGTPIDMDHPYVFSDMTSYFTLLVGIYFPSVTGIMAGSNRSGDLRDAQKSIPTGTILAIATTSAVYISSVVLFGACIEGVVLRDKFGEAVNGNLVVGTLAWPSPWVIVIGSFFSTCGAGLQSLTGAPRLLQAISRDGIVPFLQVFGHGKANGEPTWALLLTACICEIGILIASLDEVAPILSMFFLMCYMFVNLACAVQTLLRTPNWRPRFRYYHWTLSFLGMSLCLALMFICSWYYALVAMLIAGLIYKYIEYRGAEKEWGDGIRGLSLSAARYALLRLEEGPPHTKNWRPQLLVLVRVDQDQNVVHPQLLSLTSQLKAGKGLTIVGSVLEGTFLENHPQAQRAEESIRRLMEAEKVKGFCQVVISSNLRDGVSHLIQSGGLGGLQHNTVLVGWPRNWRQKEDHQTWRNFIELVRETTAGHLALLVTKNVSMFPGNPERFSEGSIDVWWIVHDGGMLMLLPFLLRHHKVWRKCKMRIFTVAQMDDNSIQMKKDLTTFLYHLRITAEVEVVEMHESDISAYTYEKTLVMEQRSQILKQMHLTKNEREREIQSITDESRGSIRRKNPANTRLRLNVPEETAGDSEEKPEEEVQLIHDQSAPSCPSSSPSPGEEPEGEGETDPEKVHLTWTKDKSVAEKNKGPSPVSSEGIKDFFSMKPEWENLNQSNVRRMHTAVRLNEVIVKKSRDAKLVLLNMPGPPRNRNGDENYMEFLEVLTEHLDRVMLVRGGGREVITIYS

The assay has as its target Solute carrier family 12 member 5 (Homo sapiens) (UniProt Q9H2X9). Briefly: KCC2 cotransporter modulators, thallium flux, primary screen, cell-based, HEK293 KCC2, FluoZin-2 fluorescence, MLSMR (AID 1456).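 Further: slope of fluorescence scaled to starting intensity during 10 to 20 s after thallium.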 The settings on record: KCC2 cells, thallium flux FluoZin-2 fluorescence; at 10 µM.
`Cc1nc(C(=O)N2CCCC(C(=O)c3ccc(Cl)cc3)C2)cs1` (stereo not drawn): the B-score of Tl+ flux slope (higher = more flux/activation; lower = inhibition) was -0.00258 (inactive).

Consider `CCOC(=O)C1CCN(C(=O)Nc2ccc(C)c(Cl)c2)CC1`, for which the B-score of Tl+ flux slope (higher = more flux/activation; lower = inhibition) was 0.0935 (inactive).

In the case of `COc1ccc(NC(=O)c2cn(-c3ccccc3)nc2SC)cc1`, the B-score of Tl+ flux slope (higher = more flux/activation; lower = inhibition) is -1.58 (inactive).

With `O=C(CSc1nnnn1-c1ccc(O)cc1)N1N=C(c2ccc3ccccc3c2)CC1c1ccccc1` (stereo not drawn), the B-score of Tl+ flux slope (higher = more flux/activation; lower = inhibition) is 0.186 (inactive).

As for `Cc1ccc(-c2nc(C#N)c(NCCCn3ccnc3)o2)cc1`, the B-score of Tl+ flux slope (higher = more flux/activation; lower = inhibition) was -0.3 (inactive).

With `CCCc1c(C(=O)O)cnn1-c1ccc(Cl)cc1`, the B-score of Tl+ flux slope (higher = more flux/activation; lower = inhibition) was -0.00741 (inactive).

With `CCC(C)N1C(=S)SC(C)(C)C1N(O)C(=O)NC1CCCCC1` (stereo not drawn), the B-score of Tl+ flux slope (higher = more flux/activation; lower = inhibition) is 0.793 (inactive).

With `Cc1nnc(SC(C(=O)c2ccccc2)c2ccccc2)[nH]c1=O` (stereo not drawn), the B-score of Tl+ flux slope (higher = more flux/activation; lower = inhibition) is -0.235 (inactive).

For `CCN(CC)CCCN=Cc1c(O)n(-c2ccc(C)cc2)c(=O)c2ccccc12`, the B-score of Tl+ flux slope (higher = more flux/activation; lower = inhibition) is -0.624 (inactive).

Regarding `CCOC(=O)c1c(C)oc(C)c(C(=O)OCC)c1=O`, the B-score of Tl+ flux slope (higher = more flux/activation; lower = inhibition) was -0.18 (inactive).

Take `CC(C)OP(=O)(OC(C)C)C(Nc1ccccc1)c1cccc([N+](=O)[O-])c1` (stereo not drawn): the B-score of Tl+ flux slope (higher = more flux/activation; lower = inhibition) was -1.5 (inactive).

On to `COc1ccc(/C=C(/CC(=O)Nc2ccc(C)cc2)c2nc3ccccc3s2)cc1`, for which the B-score of Tl+ flux slope (higher = more flux/activation; lower = inhibition) was -0.666 (inactive).

Consider `Cc1ccc(Cn2c(NC(=O)c3ccco3)nc3ccccc32)cc1`, for which the B-score of Tl+ flux slope (higher = more flux/activation; lower = inhibition) is 1.11 (inactive).

Take `COc1ccc(Cl)cc1NC(=O)CN(C)C(=O)CNC(=O)C12CC3CC(CC(C3)C1)C2`: the B-score of Tl+ flux slope (higher = more flux/activation; lower = inhibition) is 0.0604 (inactive).

On to `Cn1cc(S(=O)(=O)NC(c2ccccc2)c2ccccc2)c(=O)n(C)c1=O`, for which the B-score of Tl+ flux slope (higher = more flux/activation; lower = inhibition) is 1.52 (inactive).

Take `CN(C)S(=O)(=O)c1cccc(NC(=S)N/N=C/C(=O)c2ccccc2)c1`: the B-score of Tl+ flux slope (higher = more flux/activation; lower = inhibition) was 6.68 (active).

For `COC(=O)/C=C(\Oc1ccccc1)C1(O)CCCCC1`, the B-score of Tl+ flux slope (higher = more flux/activation; lower = inhibition) was 0.292 (inactive).

For the molecule `CSc1sc(C(=O)NNC(=O)c2ccc(Cl)cc2)c2c1C=CCC2`, the B-score of Tl+ flux slope (higher = more flux/activation; lower = inhibition) is 12.5 (active).

For `Cn1c(=O)cc(OCC(=O)N2CCN(c3ccccc3F)CC2)c2ccccc21`, the B-score of Tl+ flux slope (higher = more flux/activation; lower = inhibition) was -0.0376 (inactive).

In the case of `COc1ccccc1NC(=O)c1cc(Cl)nc2ccccc12`, the B-score of Tl+ flux slope (higher = more flux/activation; lower = inhibition) is 0.201 (inactive).

On to `Cc1cccc(C2C3=C(CCCC3=O)N=C3c4ccccc4C(=O)C32)c1` (stereo not drawn), for which the B-score of Tl+ flux slope (higher = more flux/activation; lower = inhibition) was 1.41 (inactive).

Regarding `COc1ccc(OC)c(-n2c(-c3ccn[nH]3)n[nH]c2=S)c1`, the B-score of Tl+ flux slope (higher = more flux/activation; lower = inhibition) was -0.678 (inactive).

For `CC(=O)NC(CC(=O)Nc1nccs1)c1ccccc1` (stereo not drawn), the B-score of Tl+ flux slope (higher = more flux/activation; lower = inhibition) was 0.0448 (inactive).

In the case of `O=C(Nc1ccccc1)Nc1ccc(C(F)(F)F)cn1`, the B-score of Tl+ flux slope (higher = more flux/activation; lower = inhibition) was 0.765 (inactive).

Consider `CN(C)S(=O)(=O)c1cccc(NC(=S)NCc2ccc3c(c2)OCO3)c1`, for which the B-score of Tl+ flux slope (higher = more flux/activation; lower = inhibition) was -0.00969 (inactive).

Consider `Cc1nc(SCc2ccc(F)cc2)c([N+](=O)[O-])[nH]1`, for which the B-score of Tl+ flux slope (higher = more flux/activation; lower = inhibition) is -4.77 (active).

As for `Cc1ccc(C(O)P(=O)(OC(C)C)c2ccc(N(C)C)cc2)cc1` (stereo not drawn), the B-score of Tl+ flux slope (higher = more flux/activation; lower = inhibition) was 0.0994 (inactive).

Turning to `COc1ccc(C(=O)NC(=S)NNC(=O)c2c(-c3ccccc3)noc2C)cc1`, the B-score of Tl+ flux slope (higher = more flux/activation; lower = inhibition) was 11.1 (active).
